# D2 ag-1: agonists of human D2 dopamine receptor (beta-arrestin). DiscoveRx PathHunter D2 beta-arrestin, luminescence, 90 min; 100% = 57 uM dopamine signal. AID 624465. 360,000 compounds, 0.084% hits. activation, % (no concentration beside the values). P14416; in the data active = activation above about 40%; inconclusive = between about 15% and that limit
# Target sequence (P14416 whole entry, looked up): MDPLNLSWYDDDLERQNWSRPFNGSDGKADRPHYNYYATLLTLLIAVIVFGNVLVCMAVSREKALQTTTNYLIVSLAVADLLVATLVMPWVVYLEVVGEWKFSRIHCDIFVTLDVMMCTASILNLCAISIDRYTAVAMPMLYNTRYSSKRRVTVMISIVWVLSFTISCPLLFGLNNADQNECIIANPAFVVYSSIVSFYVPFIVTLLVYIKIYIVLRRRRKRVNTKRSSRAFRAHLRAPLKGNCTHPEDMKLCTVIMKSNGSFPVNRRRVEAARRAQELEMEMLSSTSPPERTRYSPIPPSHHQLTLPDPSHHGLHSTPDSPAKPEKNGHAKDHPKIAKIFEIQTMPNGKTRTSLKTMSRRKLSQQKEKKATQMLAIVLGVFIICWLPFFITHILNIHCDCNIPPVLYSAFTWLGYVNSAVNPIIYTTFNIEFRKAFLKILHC
#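 Agonist mode: compounds alone added to overnight-plated D2 PathHunter cells for 90 min at 37 C, with 57 uM final dopamine (EC100) defining full response. Beta-arrestin recruitment detected by chemiluminescent reagent, read after 1 h at ambient temperature.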
# D2 ag-2: D2 dopamine receptor (human) agonism. P14416. 340,000 compounds, 0.53% hits. HEK293 T-REx D2 cells, calcium flux agonist mode. activation, % at 2 µM;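 active = activation over 3 SD above normal in the single-dose calcium agonist read, cut at about 30% in these data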; also: 0% is about no effect
#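 HEK293 Trex D2 cells, tetracycline-induced, o/n 30 C 5% CO2; no-wash Ca dye, RT 30–90 min; 10-cycle baseline, 23 nl cpd added, kinetic Ca read 180 s; agonist hits = positive Ca response.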
# D2 PAM-1: potentiates the human D2 dopamine receptor allosterically | potentiation, % (test concentration not listed) | AID 624464 | DiscoveRx D2 beta-arrestin cells, luminescence, 90 min; 100% = 57 uM dopamine signal | 360,000 compounds, 0.23% hits | P14416; in the data active = potentiation above about 50%; inconclusive = mostly about 30% to 49%
#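 D2 cells co-treated with compound plus 50 nM dopamine (EC20) for 90 min at 37 deg C to detect potentiation. Beta-arrestin recruitment was read as enzyme-fragment luminescence after 1 h at ambient temperature. Full response was set by 57 uM dopamine.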
# D2 PAM-2: positively modulates the human D2 dopamine receptor allosterically; P14416; HEK293 T-REx D2, calcium flux, EC20 dopamine potentiation; potentiation, % at 10 µM; 340,000 compounds, 0.34% hits; AID 485347;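 active = potentiation over 3 SD above the plate norm, cut at about 30% in these data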; also: 0% is about no effect
#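 Tetracycline-induced HEK293 T-REx cells force-coupled to calcium signalling expressed D2; compounds were pin-added after a 10 s baseline, read kinetically 180 s, then an EC20 dopamine challenge followed with a further 180 s calcium read.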
# D2 antagonist: antagonists of human D2 dopamine receptor | 340,000 compounds, 2% hits | HEK293 TREx D2 cells, calcium flux, dopamine EC80 | P14416 | inhibition, % at 10 µM; in the data active = inhibition above about 30%; inactive = below that, where a call was filed; also: 0% is about no effect
#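 Overnight-induced (tetracycline, 30 C) HEK293 T-REx cells carrying force-coupled D2 receive a no-wash calcium dye, then compound, then EC80 dopamine at 180 s; signals are read kinetically throughout.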
# Active calls of the source: *; ? = inconclusive; nt = no result shown. Hits are enriched below; roughly 2.4% of the tested compounds scored in any of these assays.
SMILES,D2 ag-1,D2 ag-2,D2 PAM-1,D2 PAM-2,D2 antagonist
CC(=O)c1ccccc1OCCOc1ccccc1C(C)=O,-6,0,0,1,-4
CC12CN(Cc3ccccc3)CC(C)(CN(Cc3ccccc3)C1)C2=O,1,1,-8,5,-9
O=C(NCc1ccccc1)c1ccc(C(=O)NCc2ccccc2)cc1,4,nt,3,nt,nt
FC(F)(F)c1ccc(Cl)c(N/N=C/c2ccc(N3CCOCC3)s2)c1,?,nt,72*,nt,nt
O=C(Nc1ccc(Cl)c([N+](=O)[O-])c1)ONC1=NCCCCC1,?,nt,54*,nt,nt
COc1cccc(-c2ccc3ncnc(NCc4cccc(C)c4)c3c2)c1,nt,0,nt,-7,-5
Cc1ccc(CNC(=O)CCC(=O)N2CC3CCCN3c3ccccc32)cc1 (stereo unspecified),nt,0,nt,8,nt
CCCOc1cccc(C(=O)N(Cc2sccc2C)C2CCS(=O)(=O)C2)c1 (stereo unspecified),nt,2,nt,1,nt
CCOC(=O)N1CCN(C(=O)C2CCN(S(=O)(=O)c3cc(C)ccc3OC)CC2)CC1,-2,-1,-1,-2,33*
CCc1ccc(C2CC(c3ccccc3)n3ncnc3N2)cc1 (stereo unspecified),3,2,-3,0,42*
COC(=O)NCC(c1cccnc1)N1CCOCC1 (stereo unspecified),-6,0,-10,-1,25
N/C(Cc1ccc(Cl)cc1)=N\OC(=O)c1cccc2ccccc12,?,2,86*,-9,-7
CC(C)OP(=O)(c1ccc(N(C)C)cc1)C(O)c1ccncc1 (stereo unspecified),-1,0,-2,5,32*
CC(=O)Cn1c(CN2CCCCC2)nc2ccccc2c1=O,-4,1,-4,-29,4
Cc1cccc(NC(=O)c2cnn(-c3ccccc3)c2-n2cccc2)c1C,nt,-1,nt,11,nt
Cc1cc(C)cc(NC(=O)C2CCCN(c3ncccn3)C2)c1 (stereo unspecified),4,-1,1,-8,50*
COc1cc(OC)cc(N(C(=O)c2snc(C(N)=O)c2N)C(C(=O)NCC2CCCO2)c2ccc(C)o2)c1 (stereo unspecified),nt,0,nt,35*,11
Cc1ccc(NC(=S)N(CCN(C)C)C(C)c2cccnc2)c(C)c1 (stereo unspecified),-2,-1,-6,32*,-5
C=CCOc1ccccc1CN1CCC(Oc2ccc(C(=O)N3CCCCC3)cc2)CC1,-4,0,-46,-21,47*
CC1CC(C)CN(C(=O)COC(=O)c2ccc([N+](=O)[O-])o2)C1 (stereo unspecified),5,0,12,-2,31*
CCCc1cc(=O)[nH]c(SCC(=O)N2CCN(c3ccccc3)CC2)n1,0,0,-20,-4,38*
CC(C)c1ccc(NC(=O)C2CCCN(S(=O)(=O)c3cccc4nsnc34)C2)cc1 (stereo unspecified),nt,0,nt,7,nt
COc1ccc(Cl)cc1NC(=O)CN(C)C(=O)c1ccc(OCc2ccccc2)c(OC)c1,-5,0,-44,-11,37*
Brc1ccc(C=Nc2ccc(Nc3ccccc3)cc2)s1,?,2,87*,12,-13
CCN(C(=O)CSc1nc2ccccc2n1CC(=O)NCc1ccc(OC)cc1)c1ccccc1,nt,nt,nt,-1,nt
SMILES,D2 ag-1,D2 ag-2,D2 PAM-1,D2 PAM-2,D2 antagonist
COC(=O)c1c(C(=O)OC)c2cc(C(=O)c3ccccc3)ccn2c1Cl,-3,0,-13,47*,3
Cc1cnc2c(c1SCC(=O)Nc1ccc(F)cc1F)c(=O)n(C)c(=O)n2C,nt,0,nt,6,nt
CCOc1ccccc1N1CCN(Cc2ccc(OC)c(OC)c2)CC1,-1,-2,1,-27,94*
CCc1ccc(NC(=O)C(=O)NCC(c2cccnc2)N2CCN(Cc3ccccc3)CC2)cc1 (stereo unspecified),nt,0,nt,-5,nt
CCN(CC)S(=O)(=O)c1ccc(-n2cnc3cc(C)c(C)cc32)nc1,-1,1,-10,38*,-10
COc1ccc(OCCCC(=O)NCC(C)C)cc1,-3,0,-8,-1,31*
COC(C[C@H](O)C[C@H](O)[C@H](C)OCc1ccccc1)OC,-3,-1,-4,12,38*
O=C(CSc1nc2ccccc2n1Cc1cccc(Cl)c1)N1CCN(c2ccc(F)cc2)CC1,nt,0,nt,6,nt
CN1CCN(c2ccccc2/C=C2/C(=O)Nc3ccccc32)CC1,-4,3,-13,-26,37*
COc1ccc(NC(=O)CCCN2C(=O)C3C4C=CC(C4)C3C2=O)c(OC)c1 (stereo unspecified),-2,0,5,17,35*
O=C(COc1ccc(S(=O)(=O)N2CCCC2)cc1Cl)NCc1ccccn1,-1,0,-2,-5,-11
Cc1ccc(N(C(=O)c2csnn2)C(C(=O)NC(C)(C)C)c2cccs2)cc1 (stereo unspecified),-1,0,-9,9,7
O=C(Nc1ccc(Cl)c(Cl)c1)c1cc(S(=O)(=O)N2CCN(c3cccc(Cl)c3)CC2)ccc1F,nt,1,nt,-9,nt
CCc1c(C)sc2c1CCN(Cc1cccc(OC)c1)C2c1ccccc1 (stereo unspecified),nt,0,nt,-2,nt
CCS(=O)(=O)c1ncc(N(Cc2ccco2)Cc2sccc2C)c(C(=O)Nc2cc(C)ccc2C)n1,nt,5,nt,0,nt
Cn1ncc2c(O/N=C(\N)c3ccc(C(C)(C)C)cc3)ncnc21,86*,0,85*,13,-1
CN(C)c1nc(SCC(=O)Nc2ccc(Cl)c(Cl)c2)nc(N2CCOCC2)n1,3,-2,-7,nt,12
O=C(CSc1ncc(S(=O)(=O)c2ccc(Cl)cc2)c(=O)[nH]1)Nc1ccc2c(c1)OCCO2,nt,0,nt,8,nt
CCC(C(=O)Nc1cccc(-c2cn3cccnc3n2)c1)c1ccccc1 (stereo unspecified),nt,-8,nt,14,nt
CC(=O)c1cccc(NC(=O)Cc2ccc(NC(=O)N3CCCCc4ccccc43)cc2)c1,nt,0,nt,4,nt
Cc1cc(OCCN2CCCCC2)nc2ccccc12,-5,0,-39,-20,31*
COc1ccc(C(C)=O)cc1CC(=O)Nc1cccc(S(=O)(=O)N2CCOCC2)c1,-2,0,-1,-11,33*
O=C(CCN1CCN(c2ccccc2)CC1)c1ccc(Cl)cc1,4,33*,-14,-34,17
CCOc1ccc(C(=O)Nc2ccc3oc(-c4cccc5ccccc45)nc3c2)cc1,nt,-1,nt,5,nt
CN(C)c1ccc(CNC(=O)C2CCCN(S(=O)(=O)c3ccc4c(c3)CCCC(=O)N4)C2)cc1 (stereo unspecified),nt,0,nt,-9,nt
N/C(=N\OC(=O)c1cccs1)c1ccc(Cl)cc1,50*,0,?,-6,-7
CCc1cccc(C)c1NC(=O)c1ccc2c(c1)CCN2S(=O)(=O)c1ccc(Cl)cc1,nt,4,nt,19,nt
CCOC(=O)c1cnc(-n2nc(C)cc2C)nc1NCCc1ccccc1,-4,0,-8,-1,34*
CCCC1CCc2c(sc(NC(=O)OCC)c2C#N)C1 (stereo unspecified),-2,-1,-1,34*,nt
C=CCNC(=O)c1oc2ccc(S(=O)(=O)N3CCCCC3)cc2c1C,-1,0,-5,-1,-5

# Bioassay records deposited in PubChem BioAssay by National Center for Advancing Translational Sciences (NCATS).
